Measured values: the supplement of paper PMC10849652
Targets with a hit are over-represented here; the source holds about 7,900 in all. About 0.6% of all pairs of compound and target were hits.

How the values were obtained:
Assay in all cases: log2 fold change, soluble protein after heating vs DMSO (PISA); higher = thermal stabilisation; K562 cells, 10 uM, 30 min; active = over 0.2 and 3.5 SD of the protein, either way, in both replicates (recomputed)
[1] = compound: CS(=O)(=O)c1ccc(-c2cnc(N)c(C(=O)Nc3ccccc3)n2)cc1
Outline: (§1)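 For each measurement, 10 μM compound was applied for 30 min to K562 cells at 2×10^6 cells/mL. Aliquots were heated for 3 min across 48°C-58°C, pooled, and extracted in PBS with 0.5% NP-40 at 4°C; the supernatant after 21,000xg for 90 min was soluble protein. This was quantified by TMTpro 16plex LC-MS/MS with channel sums equalised, and thermal stability was reported relative to control samples from duplicates, on a log2 fold-change scale.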

[2] = compound: C[C@@H](Oc1cc(-c2cnn(C3CCNCC3)c2)cnc1N)c1c(Cl)ccc(F)c1Cl [crizotinib]
Outline: as §1

[3] = compound: C[C@@H]1COCCN1C2=NC(=NC(=C2)C3(CC3)S(=O)(=O)C)C4=C5C=CNC5=CC=C4
Outline: as §1

[4] = compound: C[C@H](C1=CC=C(C=C1)C(=O)NC2=C3C=CNC3=NC=C2)N
Outline: as §1

[5] = compound: C[C@H](Nc1ncnc2nc[nH]c12)c1cc2cccc(Cl)c2c(=O)n1-c1ccccc1 [duvelisib]
Outline: as §1

[6] = compound: Cc1cc(Nc2cc(CN3CCOCC3)c3nc(C)c(Cc4ccc(Cl)cc4F)n3n2)n[nH]1 [gandotinib]
Outline: as §1

[7] = compound: Cc1cc(Nc2cc(N3CCN(C)CC3)nc(Sc3ccc(NC(=O)C4CC4)cc3)n2)n[nH]1 [tozasertib]
Outline: as §1

[8] = compound: Cc1cc(SCc2sc(-c3ccc(C(F)(F)F)cc3)nc2C)ccc1OCC(=O)O
Outline: as §1

[9] = compound: Cc1ccc(-n2nc(C(C)(C)C)cc2NC(=O)Nc2ccc(OCCN3CCOCC3)c3ccccc23)cc1 [doramapimod]
Outline: as §1

[10] = compound: Cc1ccc(C(=O)N(CCCN)[C@@H](c2nc3cc(Cl)ccc3c(=O)n2Cc2ccccc2)C(C)C)cc1 [ispinesib]
Outline: as §1

[11] = compound: Cc1ccc(NC(=O)c2ccc(CN3CC[C@H](N(C)C)C3)c(C(F)(F)F)c2)cc1Nc1nccc(-c2cncnc2)n1 [bafetinib]
Outline: as §1

[12] = compound: Cc1cccc(CC(=O)N2CCc3c2ccc(-c2cn(C)c4ncnc(N)c24)c3F)n1
Outline: as §1

[13] = compound: Cc1cn(-c2cc(NC(=O)c3ccc(C)c(Nc4nccc(-c5cccnc5)n4)c3)cc(C(F)(F)F)c2)cn1 [nilotinib]
Outline: as §1

[14] = compound: Cc1nc(Nc2n[nH]c3c2CN(C(=O)N[C@H](CN(C)C)c2ccccc2)C3(C)C)c2sccc2n1
Outline: as §1

[15] = compound: Cc1nc(Nc2ncc(C(=O)Nc3c(C)cccc3Cl)s2)cc(N2CCN(CCO)CC2)n1 [dasatinib]
Outline: as §1

[16] = compound: Cc1ncc(-c2ccnc(Nc3ccc(S(C)(=O)=O)cc3)n2)n1C(C)C
Outline: as §1

[17] = compound: Cn1cc(-c2ccc3c(c2)CCN3C(=O)Cc2cccc(C(F)(F)F)c2)c2c(N)ncnc21
Outline: as §1

[18] = compound: Cn1cc(-c2ccc3nnc(C(F)(F)c4ccc5ncccc5c4)n3n2)cn1
Outline: as §1

[19] = compound: Cn1cncc1[C@@](N)(c1ccc(Cl)cc1)c1ccc2c(c1)c(-c1cccc(Cl)c1)cc(=O)n2C [tipifarnib]
Outline: as §1

[20] = compound: FC(F)(F)c1ccc(/C=C/c2nc(COc3ccc(CCCCn4ccnn4)cc3)co2)cc1 [mubritinib]
Outline: as §1

Measured: log2 fold change

L2HGDH (UniProt Q9H9P8)
UniProt Q9H9P8, sequence (Q9H9P8 whole entry, looked up): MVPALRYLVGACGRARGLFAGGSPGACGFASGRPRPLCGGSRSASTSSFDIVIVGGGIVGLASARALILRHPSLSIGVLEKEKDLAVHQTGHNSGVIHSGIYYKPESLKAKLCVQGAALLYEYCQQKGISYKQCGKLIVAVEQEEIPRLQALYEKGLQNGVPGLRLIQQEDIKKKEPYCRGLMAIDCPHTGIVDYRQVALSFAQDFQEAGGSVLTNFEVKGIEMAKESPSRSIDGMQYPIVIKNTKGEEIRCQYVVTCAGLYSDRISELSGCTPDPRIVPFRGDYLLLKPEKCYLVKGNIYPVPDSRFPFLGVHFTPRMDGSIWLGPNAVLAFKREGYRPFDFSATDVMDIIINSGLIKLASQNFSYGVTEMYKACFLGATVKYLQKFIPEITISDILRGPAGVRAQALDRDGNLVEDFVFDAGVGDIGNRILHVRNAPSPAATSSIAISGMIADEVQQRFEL
inactive: [1] 0.04 | [2] -0.081 | [3] 0.124 | [4] -0.025 | [5] 0.063 | [6] 0.024 | [7] -0.082 | [8] 0.039 | [9] -0.02 | [10] -0.083 | [11] -0.089 | [12] -0.037 | [13] 0.06 | [14] 0.002 | [15] -0.046 | [16] -0.002 | [17] 0.077 | [18] 0.053 | [19] 0.021 | [20] 0.061

LPCAT3 (UniProt Q6P1A2)
UniProt Q6P1A2, sequence (Q6P1A2 whole entry, looked up): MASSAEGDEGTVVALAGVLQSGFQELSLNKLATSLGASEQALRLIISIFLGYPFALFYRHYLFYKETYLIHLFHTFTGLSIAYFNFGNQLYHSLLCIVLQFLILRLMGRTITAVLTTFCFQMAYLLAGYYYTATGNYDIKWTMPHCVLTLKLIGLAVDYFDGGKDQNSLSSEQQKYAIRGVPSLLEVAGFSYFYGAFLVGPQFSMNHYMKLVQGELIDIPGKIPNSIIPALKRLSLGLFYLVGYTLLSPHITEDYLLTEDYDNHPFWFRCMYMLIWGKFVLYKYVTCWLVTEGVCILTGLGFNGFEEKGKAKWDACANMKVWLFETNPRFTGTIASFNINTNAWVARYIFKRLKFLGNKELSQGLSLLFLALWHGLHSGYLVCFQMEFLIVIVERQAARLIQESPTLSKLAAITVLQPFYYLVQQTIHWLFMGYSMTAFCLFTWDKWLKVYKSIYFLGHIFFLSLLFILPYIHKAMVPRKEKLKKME
active: [10] -0.696 | [16] 0.363
inactive: [1] 0.091 | [2] -0.121 | [3] 0.171 | [4] 0.006 | [5] -0.035 | [6] -0.167 | [7] -0.027 | [8] 0.027 | [9] -0.042 | [11] 0.108 | [12] 0.063 | [13] 0.044 | [14] 0 | [15] 0.051 | [17] 0.153 | [18] -0.015 | [19] -0.216 | [20] 0.034

MAPKAPK5 (UniProt Q8IW41)
inactive: [1] 0.012 | [2] -0.046 | [3] 0.027 | [4] 0.069 | [5] 0.056 | [6] 0.297 | [7] -0.042 | [8] -0.013 | [9] 0.141 | [10] -0.017 | [11] 0.123 | [12] -0.014 | [13] 0.057 | [14] -0.035 | [15] -0.031 | [16] 0.052 | [17] -0.065 | [18] -0.074 | [19] -0.083 | [20] 0.075

LARP4 isoform 4 (UniProt Q71RC2)
UniProt Q71RC2, sequence (Q71RC2 whole entry, looked up): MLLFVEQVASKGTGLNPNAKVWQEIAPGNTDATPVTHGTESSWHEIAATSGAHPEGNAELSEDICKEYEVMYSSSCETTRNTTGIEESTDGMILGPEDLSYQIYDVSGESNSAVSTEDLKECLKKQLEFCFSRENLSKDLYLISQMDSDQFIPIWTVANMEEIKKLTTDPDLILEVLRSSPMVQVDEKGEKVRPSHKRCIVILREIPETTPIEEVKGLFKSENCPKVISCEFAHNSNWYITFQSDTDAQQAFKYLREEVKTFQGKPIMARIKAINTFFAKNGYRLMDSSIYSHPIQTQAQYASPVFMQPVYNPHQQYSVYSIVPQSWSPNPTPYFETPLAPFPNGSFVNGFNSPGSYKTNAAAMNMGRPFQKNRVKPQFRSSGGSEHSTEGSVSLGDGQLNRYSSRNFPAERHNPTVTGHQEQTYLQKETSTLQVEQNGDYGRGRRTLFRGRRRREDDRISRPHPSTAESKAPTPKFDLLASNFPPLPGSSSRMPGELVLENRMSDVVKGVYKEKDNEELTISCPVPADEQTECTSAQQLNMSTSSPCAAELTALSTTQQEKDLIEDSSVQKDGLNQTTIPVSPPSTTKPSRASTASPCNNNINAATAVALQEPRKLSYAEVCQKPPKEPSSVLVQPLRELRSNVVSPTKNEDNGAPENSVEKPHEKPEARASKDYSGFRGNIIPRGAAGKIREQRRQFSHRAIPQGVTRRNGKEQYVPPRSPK
active: [3] -0.308
inactive: [1] -0.027 | [2] -0.098 | [4] 0.177 | [5] -0.075 | [6] 0 | [7] 0.017 | [8] 0.06 | [9] 0.104 | [10] -0.237 | [11] 0.022 | [12] -0.027 | [13] -0.073 | [14] -0.147 | [15] 0 | [16] -0.028 | [17] -0.078 | [18] -0.103 | [19] 0.071 | [20] -0.046

MAGEC2 (UniProt Q9UBF1)
UniProt Q9UBF1, sequence (Q9UBF1 whole entry, looked up): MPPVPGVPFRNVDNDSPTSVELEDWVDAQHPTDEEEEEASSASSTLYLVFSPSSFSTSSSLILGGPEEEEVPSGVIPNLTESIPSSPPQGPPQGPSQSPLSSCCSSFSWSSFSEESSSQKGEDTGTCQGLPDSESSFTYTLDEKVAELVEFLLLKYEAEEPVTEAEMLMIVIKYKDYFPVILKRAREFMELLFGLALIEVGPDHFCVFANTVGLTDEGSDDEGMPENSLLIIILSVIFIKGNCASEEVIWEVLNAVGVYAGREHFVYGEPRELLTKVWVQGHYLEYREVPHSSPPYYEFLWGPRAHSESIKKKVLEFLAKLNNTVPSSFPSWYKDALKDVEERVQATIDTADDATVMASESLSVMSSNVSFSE
inactive: [1] 0.008 | [2] 0.049 | [3] 0.009 | [4] 0.081 | [5] 0.043 | [6] 0.055 | [7] 0.107 | [8] -0.036 | [9] -0.036 | [10] -0.012 | [11] -0.024 | [12] -0.065 | [13] -0.02 | [14] 0.021 | [15] 0.059 | [16] 0 | [17] -0.056 | [18] -0.07 | [19] -0.02 | [20] -0.015

LTN1 isoform 3 (UniProt O94822)
UniProt O94822, sequence (O94822 whole entry, looked up): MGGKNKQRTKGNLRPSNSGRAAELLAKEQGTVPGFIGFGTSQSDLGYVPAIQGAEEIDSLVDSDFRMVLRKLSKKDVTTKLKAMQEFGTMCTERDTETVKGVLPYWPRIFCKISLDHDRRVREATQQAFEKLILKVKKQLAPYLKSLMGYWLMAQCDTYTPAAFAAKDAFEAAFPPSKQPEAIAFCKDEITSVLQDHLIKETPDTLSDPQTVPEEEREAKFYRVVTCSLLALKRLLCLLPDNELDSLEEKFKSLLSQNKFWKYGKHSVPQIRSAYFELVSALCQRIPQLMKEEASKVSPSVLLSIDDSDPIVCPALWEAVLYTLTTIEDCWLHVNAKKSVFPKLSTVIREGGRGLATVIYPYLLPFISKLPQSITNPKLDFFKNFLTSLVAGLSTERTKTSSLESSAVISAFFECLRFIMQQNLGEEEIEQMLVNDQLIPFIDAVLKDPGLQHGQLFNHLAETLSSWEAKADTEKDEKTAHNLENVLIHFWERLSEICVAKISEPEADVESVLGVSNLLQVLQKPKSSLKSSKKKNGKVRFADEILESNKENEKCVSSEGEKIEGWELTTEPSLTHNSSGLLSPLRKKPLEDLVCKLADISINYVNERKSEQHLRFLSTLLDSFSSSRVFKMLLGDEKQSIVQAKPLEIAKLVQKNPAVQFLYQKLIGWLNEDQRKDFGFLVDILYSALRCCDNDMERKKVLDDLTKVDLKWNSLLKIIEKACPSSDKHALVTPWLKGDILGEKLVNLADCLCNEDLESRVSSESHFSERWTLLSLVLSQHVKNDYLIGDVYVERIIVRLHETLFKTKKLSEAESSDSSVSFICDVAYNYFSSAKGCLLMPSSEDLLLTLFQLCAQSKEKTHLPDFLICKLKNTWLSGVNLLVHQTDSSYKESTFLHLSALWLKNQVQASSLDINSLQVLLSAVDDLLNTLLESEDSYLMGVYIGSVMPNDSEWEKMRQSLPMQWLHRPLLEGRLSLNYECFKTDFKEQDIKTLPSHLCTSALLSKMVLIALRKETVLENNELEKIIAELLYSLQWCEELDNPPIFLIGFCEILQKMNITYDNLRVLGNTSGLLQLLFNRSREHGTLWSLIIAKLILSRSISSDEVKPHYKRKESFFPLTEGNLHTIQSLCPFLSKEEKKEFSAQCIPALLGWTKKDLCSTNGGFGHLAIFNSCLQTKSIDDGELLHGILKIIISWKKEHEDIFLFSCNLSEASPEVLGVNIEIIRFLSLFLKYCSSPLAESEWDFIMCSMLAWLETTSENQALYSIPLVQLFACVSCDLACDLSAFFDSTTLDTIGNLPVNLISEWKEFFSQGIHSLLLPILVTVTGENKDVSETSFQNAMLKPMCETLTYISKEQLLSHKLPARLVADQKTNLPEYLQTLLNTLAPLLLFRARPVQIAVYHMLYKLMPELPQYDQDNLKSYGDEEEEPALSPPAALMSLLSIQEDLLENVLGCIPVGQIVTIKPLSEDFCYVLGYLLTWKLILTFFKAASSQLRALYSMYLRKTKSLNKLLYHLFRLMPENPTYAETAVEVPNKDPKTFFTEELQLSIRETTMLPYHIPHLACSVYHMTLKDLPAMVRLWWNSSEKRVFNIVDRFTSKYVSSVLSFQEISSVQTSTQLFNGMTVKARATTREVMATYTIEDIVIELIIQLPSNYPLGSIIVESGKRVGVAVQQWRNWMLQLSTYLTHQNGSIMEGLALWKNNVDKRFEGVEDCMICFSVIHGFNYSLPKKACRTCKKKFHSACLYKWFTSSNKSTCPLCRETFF
inactive: [1] -0.049 | [2] -0.136 | [3] -0.077 | [4] 0.128 | [5] -0.05 | [6] -0.234 | [7] 0.012 | [8] 0.11 | [9] 0.021 | [10] -0.229 | [11] -0.036 | [12] 0.039 | [13] -0.079 | [14] -0.031 | [15] -0.122 | [16] -0.052 | [17] -0.09 | [18] -0.042 | [19] -0.151 | [20] -0.009

MED16 (UniProt Q9Y2X0)
UniProt Q9Y2X0, sequence (Q9Y2X0 whole entry, looked up): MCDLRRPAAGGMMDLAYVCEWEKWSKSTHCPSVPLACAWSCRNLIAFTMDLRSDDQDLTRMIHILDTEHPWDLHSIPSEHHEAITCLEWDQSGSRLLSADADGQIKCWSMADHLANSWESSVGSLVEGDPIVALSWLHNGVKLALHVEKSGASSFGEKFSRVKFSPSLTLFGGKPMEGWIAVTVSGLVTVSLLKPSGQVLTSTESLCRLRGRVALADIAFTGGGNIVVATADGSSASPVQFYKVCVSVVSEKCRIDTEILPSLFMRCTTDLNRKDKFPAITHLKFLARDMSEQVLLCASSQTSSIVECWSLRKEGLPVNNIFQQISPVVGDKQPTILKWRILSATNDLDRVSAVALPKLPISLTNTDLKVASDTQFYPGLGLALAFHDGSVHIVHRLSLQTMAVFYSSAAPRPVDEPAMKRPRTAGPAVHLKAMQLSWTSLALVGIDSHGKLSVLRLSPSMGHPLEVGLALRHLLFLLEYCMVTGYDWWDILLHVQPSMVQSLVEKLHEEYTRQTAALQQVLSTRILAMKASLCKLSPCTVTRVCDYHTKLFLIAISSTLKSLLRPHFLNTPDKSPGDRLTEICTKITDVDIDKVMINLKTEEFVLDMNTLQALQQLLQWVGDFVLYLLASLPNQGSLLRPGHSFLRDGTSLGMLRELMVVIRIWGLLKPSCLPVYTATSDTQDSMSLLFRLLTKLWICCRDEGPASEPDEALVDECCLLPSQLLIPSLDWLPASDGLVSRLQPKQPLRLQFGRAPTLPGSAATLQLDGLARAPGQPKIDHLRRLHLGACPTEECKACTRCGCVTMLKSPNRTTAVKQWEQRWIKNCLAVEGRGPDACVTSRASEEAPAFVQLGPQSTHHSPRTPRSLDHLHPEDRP
inactive: [1] -0.04 | [2] -0.072 | [3] -0.071 | [4] 0.06 | [5] -0.053 | [6] -0.098 | [7] -0.096 | [8] 0.063 | [9] 0.08 | [10] -0.097 | [11] 0.018 | [12] -0.009 | [13] -0.014 | [14] -0.092 | [15] 0.141 | [16] -0.287 | [17] -0.144 | [18] 0.009 | [19] -0.029 | [20] 0.024
